ASK1 primary: human ASK1 kinase inhibition, primary screen | Q99683 | AlphaScreen MKK6 phosphorylation by ASK1, luminescence | inhibition, % at 7.44 µM | 0.99% of 22,000 active | AID 1159602; in the data active = inhibition above about 35%;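 note: 0% = median of compound wells and 100% = no enzyme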
Target sequence (Q99683 whole entry, looked up): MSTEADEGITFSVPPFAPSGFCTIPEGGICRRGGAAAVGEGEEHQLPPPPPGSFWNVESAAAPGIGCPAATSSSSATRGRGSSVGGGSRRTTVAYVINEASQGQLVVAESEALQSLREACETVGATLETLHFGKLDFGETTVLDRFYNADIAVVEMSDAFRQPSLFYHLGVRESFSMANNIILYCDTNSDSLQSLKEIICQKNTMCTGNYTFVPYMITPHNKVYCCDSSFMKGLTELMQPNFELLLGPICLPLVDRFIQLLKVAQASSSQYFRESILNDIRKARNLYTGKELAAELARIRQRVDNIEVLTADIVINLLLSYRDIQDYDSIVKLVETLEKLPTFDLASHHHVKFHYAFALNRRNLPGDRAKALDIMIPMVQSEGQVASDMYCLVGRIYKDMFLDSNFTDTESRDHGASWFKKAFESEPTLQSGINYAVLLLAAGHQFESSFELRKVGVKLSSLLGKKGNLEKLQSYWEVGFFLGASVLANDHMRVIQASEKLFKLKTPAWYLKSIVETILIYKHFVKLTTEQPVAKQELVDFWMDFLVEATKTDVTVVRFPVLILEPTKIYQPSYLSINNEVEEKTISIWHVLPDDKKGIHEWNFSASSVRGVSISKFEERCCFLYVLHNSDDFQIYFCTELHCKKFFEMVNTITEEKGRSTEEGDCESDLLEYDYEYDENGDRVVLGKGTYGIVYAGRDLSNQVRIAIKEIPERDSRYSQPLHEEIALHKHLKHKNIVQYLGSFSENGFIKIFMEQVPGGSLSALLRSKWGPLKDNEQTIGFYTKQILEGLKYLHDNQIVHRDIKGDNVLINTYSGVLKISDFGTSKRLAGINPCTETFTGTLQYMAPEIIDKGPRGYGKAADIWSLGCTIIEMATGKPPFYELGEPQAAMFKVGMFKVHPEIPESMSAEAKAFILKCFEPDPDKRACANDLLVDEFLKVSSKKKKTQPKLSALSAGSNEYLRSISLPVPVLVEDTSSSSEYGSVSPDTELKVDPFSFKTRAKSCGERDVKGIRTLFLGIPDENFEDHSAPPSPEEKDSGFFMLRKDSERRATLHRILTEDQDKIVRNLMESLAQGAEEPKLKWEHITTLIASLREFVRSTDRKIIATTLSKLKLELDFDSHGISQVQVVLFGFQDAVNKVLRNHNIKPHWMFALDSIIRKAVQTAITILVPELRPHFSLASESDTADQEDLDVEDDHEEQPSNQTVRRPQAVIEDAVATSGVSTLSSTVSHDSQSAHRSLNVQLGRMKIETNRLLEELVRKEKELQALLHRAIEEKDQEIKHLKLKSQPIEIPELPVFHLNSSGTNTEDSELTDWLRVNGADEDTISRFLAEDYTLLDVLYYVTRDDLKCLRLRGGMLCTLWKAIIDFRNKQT
ULK1 primary: inhibitors of human ULK1 kinase; inhibition, % at 5.96 µM; AlphaScreen Atg13 phosphorylation by ULK1, luminescence; 1.9% of 30,000 active; O75385; in the data active = inhibition above about 43%;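 note: 0% = median of compound wells and 100% = no enzyme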
The depositor's hits bear a star; nt = no result given; ! = a repeat was not active. Most compounds without a hit are left out; they make up all but 2.4% or so of the library.

SMILES | ASK1 primary | ULK1 primary
Cc1cnnn1-c1ccc(Nc2nccc(-c3ccc(NS(C)(=O)=O)cc3)n2)cc1 | 6 | 49*
COc1cc(Nc2ccnc(-c3cccc(C(C)=O)c3)n2)cc(OC)c1OC | 19 | 40
c1cc(N2CCOCC2)ccc1Nc1nc(NCCN2CCOCC2)c2ncn(C3CCCCC3)c2n1 | 16 | 0
CNS(=O)(=O)c1ccccc1Nc1nc(Nc2cc(OC)ccc2OC)ncc1Br | -3 | 64*
Nc1nc(N2CCC(N3CCOCC3)CC2)nc2c1ncn2Cc1ccc(C(F)(F)F)cc1 | -8 | -4
CCCNC(=O)c1csc(Nc2ccc(-n3ccnc3)cc2)n1 | 8 | 5
Cc1cnc(Nc2ccc3ncccc3c2)nc1NC1CC1 | 8 | 71*
Cc1cc(NC2CC2)nc(N2CCC(N3CCOCC3)CC2)n1 | -13 | -1
Cn1cc(-c2ccc3cnc(Nc4ccc(-n5cnc(-c6ccccn6)n5)cc4)nc3c2)cn1 | 8 | 17
O=C1c2c(O)cccc2Cc2cccc(O)c21 | nt | 60*!
Cn1cc(-c2ccc3cnc(Nc4ccc(C(=O)N5CCOCC5)cc4)nc3c2)cn1 | -3 | 73*
CN1CCN(c2ccc(-c3nc(NCCOc4ccccc4)c4ncn(C5CCCCC5)c4n3)cc2)CC1 | 20 | -6
COc1cc(Nc2nc(Nc3cnccn3)nc3c2ncn3Cc2ccc(C(F)(F)F)cc2)cc(OC)c1OC | 9 | -19
FC(F)(F)c1ccc(Cn2cnc3c(NCc4cccc(C(F)(F)F)c4)nc(-c4ccc(N5CCOCC5)nc4)nc32)cc1 | 28 | -2
Cc1cc(N)nc(-c2c(C)nn(C)c2C)n1 | -1 | 1
O=C(NC1CCN(Cc2ccccc2)CC1)c1ccc2nc(Nc3ccc(-n4ccnc4)cc3)sc2c1 | 2 | -4
N[C@@H]1CC[C@@H](C(=O)Nc2ccc3cnccc3c2)C1 | -10 | 34
Cn1cc(-c2nc(Nc3ccc(-n4cnc(N5CCOCC5)n4)cc3)ncc2F)cn1 | -37 | 19
Oc1ccc(CCNc2nc(Nc3ccc4ncccc4c3)nc3nc[nH]c23)cc1 | -29 | 60*
Cc1cc(Nc2ccccc2)nc(NCCN2CCOCC2)n1 | 3 | 3
Cn1cc(-c2ccc3cnc(Nc4ccc(-n5ccnc5)cc4)nc3c2)cn1 | -4 | 88*
O=S(=O)(O)c1cc(I)c(O)c2ncccc12 | nt | 45*
c1cc(-n2cnc3c(Nc4ccc(N5CCOCC5)cc4)nc(N4CCOCC4)nc32)cs1 | -10 | 42
COc1ccc(CCNC(=O)Cc2cn(-c3ccc(Nc4cccc(N(C)C)c4)nn3)c3ccccc23)cc1 | 26 | 27
CC(C)n1cnc2c(Nc3ccccc3)nc(Nc3ccc(-n4ccnc4)cc3)nc21 | 0 | 56*
SMILES | ASK1 primary | ULK1 primary
CC(C)N(CCNC(=O)c1csc(N2CCC(N3CCOCC3)CC2)n1)C(C)C | 6 | -2
CN1CCN(c2ccc(-c3cncc(C(=O)NCCc4ccc(O)cc4)c3)cc2)CC1 | -3 | 19
c1ccc(Nc2cc(Nc3ccc4c(c3)OCO4)ncn2)cc1 | 4 | 6
Cc1cnc(Nc2ccc(-n3cnc(N4CCOCC4)n3)cc2)cc1Nc1ccccc1C(N)=O | -31 | 27
COC(CNC(=O)COc1cccc2c1OC(C)(C)C2)OC | nt | 11
O=C1c2c(O)ccc(O)c2C(=O)c2c(NCCNCCO)ccc(NCCNCCO)c21 | nt | 43*
CCc1c[nH]c2ncnc(-c3ccc(NC(=O)Nc4cccc(C(=O)NC(C)C)c4)cc3)c12 | 18 | 16
O=C(NCCc1ccc(O)cc1)c1ccnc(-c2csc3ccccc23)c1 | 7 | -20
NC(=O)c1ccc(Nc2nccc(-c3ccccc3)n2)c(Cl)c1 | 17 | -6
Cc1cnc(Nc2ccc(N3CCNCC3)cc2)cc1Nc1ccccc1C(N)=O | 3 | 94*
O=C(Cc1cn(-c2ccc(Nc3nccc4ccccc34)nn2)c2ccccc12)NC1CCN(Cc2ccccc2)CC1 | 9 | 14
CNC(=O)c1ccccc1Nc1cc(Nc2ccc3[nH]cc(C(=O)C(=O)N(C)C)c3c2)ncc1C(F)(F)F | -14 | 75*
CCC12CCCN3CCc4c(n(c5ccccc45)C(=O)C1)C32 (centres undefined) | nt | 11
COc1cc(Nc2nc(NCc3ccccc3)c3[nH]cnc3n2)cc(OC)c1OC | -19 | 67*
Cc1c(-c2ccccc2)oc2c(C(=O)OCCN3CCCCC3)cccc2c1=O | nt | -11
O=C(Nc1ccc(Oc2ccccc2)cc1)c1cc(N2CCc3ccccc3C2)nc2ccccc12 | -16 | -2
CC(=O)Nc1ccc(Nc2cc(-c3ccccc3)ncn2)cc1 | -5 | -19
O=C1CCCN1CCCNc1nc2ncnc(NC3CCN(Cc4ccccc4)CC3)c2[nH]1 | -1 | 2
COc1ccc(CCNc2nc(Nc3cc(OC)c(OC)c(OC)c3)nc3nc[nH]c23)cc1 | 14 | 69*
COc1cc(Nc2nc(NC3CCN(Cc4ccccc4)CC3)c3[nH]cnc3n2)cc(OC)c1OC | 18 | 6
O=C(Nc1ccc(N2CCOCC2)cc1)c1csc(Nc2ccc(N3CCOCC3)cc2)n1 | -8 | 32
COc1ccc(-c2ncc(C)c(Nc3ccc(Oc4ccccc4)cc3)n2)cc1 | 1 | -20
c1ccc(OCCNc2nc(N3CCOCC3)nc3c2ncn3C2CCCCC2)cc1 | 17 | 10
COc1cc2nc(Nc3ccncc3)nc(Nc3ccc(NC(C)=O)cc3)c2cc1OC | 8 | -15
Cc1ncn(-c2ccc(N(CC3CC3)c3ncc4cccc(-c5cnn(CC6CC6)c5)c4n3)cc2)n1 | -6 | 99*
SMILES | ASK1 primary | ULK1 primary
Cc1cc(-c2ccc(N=Nc3c(S(=O)(=O)O)cc4cc(S(=O)(=O)O)cc(N)c4c3O)c(C)c2)ccc1N=Nc1c(S(=O)(=O)O)cc2cc(S(=O)(=O)O)cc(N)c2c1O | nt | 81*
C[N+](C)(C)CCOC(c1ccccc1)c1ccccc1 | nt | 82*
CC(=O)Nc1c(I)cc(I)c(C(=O)O)c1I | nt | 6
CC(=O)Nc1ccc(Nc2cc(C)nc(N3CCN(c4ccccn4)CC3)n2)cc1 | 7 | -11
Cc1nc(NCCCO)cc(-c2ccc(F)cc2)n1 | nt | -5
Cc1nn(C)c(C)c1-c1nc2ccc(C(=O)NC3CC3)cc2s1 | -5 | -23
CC(=O)NCC1(c2ccccc2)CCN(CCCC(=O)c2ccc(F)cc2)CC1 | nt | 7
CNC(=O)c1ccccc1Nc1cc(Nc2ccc(-c3cncnc3)cc2)ncc1C(F)(F)F | -7 | 70*
Cc1cnc(Nc2ccc(-n3ccnc3)cc2)nc1NCCCN1CCCC1=O | -9 | 69*
c1ccc(CNc2ccnc(Nc3ccc4ncccc4c3)n2)cc1 | 2 | 0
OC1CCN(c2ccc(Nc3nccc(-c4cc(F)cc(N5CCOCC5)c4)n3)cc2)CC1 | 31 | 45*
O=C(NC1CC1)c1cccc(NS(=O)(=O)c2ccc(-c3ncnc4[nH]ccc34)cc2)c1 | 8 | 44*
CC(C)N(CCNc1ncnc2nc(-c3csc4ccccc34)[nH]c12)C(C)C | -22 | -2

Assay outcomes (PubChem BioAssay)
